The values below come from ChEMBL document CHEMBL3988442, “University of Dundee, Small-Polar-MMV Screening Library” (2021).

The test relates to Trypanosoma brucei. The experiment in a line: Trypanosoma brucei 72 hour study. The format is functional, organism-based. Also noted: scale not given: in the data most compounds retested in dose-response had high values.

Among all 66,000 compounds or so, about 960 (1.5%) showed an effect of 50% or more. The list comes from a sample in which strong results are over-represented; it also holds similar structures and randomly drawn compounds.

For the compound `Cc1ccc(C(=O)N2C[C@@H]3CN(c4ncccn4)C[C@@H]3C2)cc1`, for the setting “30.3 µM, […]”, the “Percent Effect” value amounted to -8.111%.
On to `CCN1CCC2(CC1)CC(NCc1cccc(C)n1)c1ccccc1O2.O=C(O)C(F)(F)F.O=C(O)C(F)(F)F.O=C(O)C(F)(F)F` (stereo unspecified), for which the “Percent Effect” value (30 µM, 30.03 µM) is given as -8.099%.
With `O=C(O)C(F)(F)F.c1cncc(N2CCOCC3(CCCN(c4nncs4)C3)C2)c1` (stereo unspecified), the “Percent Effect” value (30.3 µM, […]) is recorded as 1.277%.
As to `Cc1nn(C(C)C)c(C)c1S(=O)(=O)Nc1cccc(F)c1`, the “Percent Effect” value (30 µM, 30.03 µM) is reported as -2.912%.
`Cc1occc1C(=O)N1CCC2(CC1)CC(OCc1ccccn1)CO2.O=C(O)C(F)(F)F` (stereo unspecified): the “Percent Effect” value (30.3 µM, […]) was -782.3%.
In the case of `CNC(=O)[C@@H]1CCO[C@@H]2CCN(Cc3ccsc3)C[C@H]21.O=C(O)C(F)(F)F`, the “Percent Effect” value (30.3 µM, […]) was -300.6%.
For the compound `CN(Cc1cccnc1)[C@@H]1CN(C(=O)c2ccoc2)[C@@H]2CCCO[C@H]12.O=C(O)C(F)(F)F.O=C(O)C(F)(F)F`, the “Percent Effect” value (30.3 µM, […]) is on record as -7.538%.
On to `CC(CNCc1ccc(Cl)cc1)Oc1ccccn1.Cl` (stereo unspecified), for which, where the note is “30 µM, 30.03 µM”, the “Percent Effect” value was found to be -4.288%.
With `Cc1nc(N(C)C2CCCCC2)ncc1C(C)NC(=O)c1cccnc1` (stereo unspecified), the “Percent Effect” value (30.3 µM, […]) was -134.2%.
On to `Cl.O=C(CCN1CCCC1)Nc1c2c(cc3c1CCC3)CCC2`, for which the “Percent Effect” value (30 µM, 30.03 µM) is 0.04304%.
Regarding `COc1cccc(CN2CCCCCC2c2cccc(C)c2)c1O` (stereo unspecified), the “Percent Effect” value (30 µM, 30.03 µM) is -7.245%.
On to `O=C(O)C(F)(F)F.O=C(c1cscn1)N1CCC2(CN(Cc3ccsc3)C2)C1`, for which, for the setting “30 µM, 30.03 µM”, the “Percent Effect” value was -41.53%.
Consider `Cc1nnc([C@@]23CCO[C@@H]2CCN(S(=O)(=O)c2ccccc2)C3)o1`, for which the “Percent Effect” value (30.3 µM, […]) is reported as -46.55%.
Regarding `CCc1cc(=O)[nH]c(-n2nc(C3CC3)cc2NC(=O)C2CC2)n1`, the “Percent Effect” value (30 µM, 30.03 µM) is recorded as 97.36%.
With `CCCC1c2cccn2CCN1C(=O)Cn1cnc2sc(C)cc2c1=O` (stereo unspecified), the “Percent Effect” value (30.3 µM, […]) was -9.094%.
For the compound `CCOCc1cc(CN2CCn3c(CO)nnc3C2)ccc1OC.O=C(O)CC(O)(CC(=O)O)C(=O)O`, the “Percent Effect” value (30.3 µM, […]) is -50.73%.
With `Cc1ccoc1-c1nnc(CNC2CCCN(c3cccnn3)C2)o1` (stereo unspecified), the “Percent Effect” value (30.3 µM, […]) came to 3.988%.
`Cn1ncc(-c2cc(-c3cccc(O)c3)nc(N)c2C#N)c1C1CC1`: the “Percent Effect” value (30.3 µM, […]) was found to be 47.44%.
On the same count and under the same terms, as for `Cc1cccc(CNC2CCCc3c2cnn3Cc2ccccc2)c1.Cl` (stereo unspecified), the figure is 96.36%.
Same read-out and setting: as for `O=C(Nc1ccncc1)N(CCO)Cc1ccsc1`, the figure is 7.021%; as for `O=C(O)C(F)(F)F.O=C(O)C(F)(F)F.O=C([C@H]1C[C@H]2OCC[C@H]2N(Cc2ccccc2F)C1)N1CCCCO1`, -61.9%.
Turning to `COC1CN(C(=O)CC(C)(C)C)CCC(=O)N(C)c2ccccc21` (stereo unspecified), the “Percent Effect” value (30.3 µM, […]) is recorded as -11.06%.
For the compound `CNC(=O)CN1CC[C@H]2CN(C(=O)c3ccoc3)C[C@H]2C1.O=C(O)C(F)(F)F`, under “30.3 µM, […]”, the “Percent Effect” value was -45.09%.
`Cc1nn(C)cc1CNCc1ccc(N(C)C)cc1`: where the note is “30.3 µM, […]”, the “Percent Effect” value is listed as -17.42%.
Turning to `Cc1nc(C)c(COc2ccc(S(=O)(=O)N(C)C)cc2)s1`, the “Percent Effect” value (30 µM, 30.03 µM) is reported as -44.61%.
For `FC(F)(F)c1ccc(-c2c[nH]c([C@@H]3COCCN3)n2)cc1`, the “Percent Effect” value (30 µM, 30.03 µM) is listed as 11.07%.
Same read-out and setting: under `Cc1nc[nH]c1CN1CCN(C(=O)CCC(F)(F)F)[C@H]2CS(=O)(=O)C[C@H]21` stands 50.6%.
Regarding `Cc1nc(C2CCNCC2)cc(N(C)Cc2cc3cc(F)ccc3[nH]2)n1`, where the note is “30 µM, 30.03 µM”, the “Percent Effect” value was 7.512%.
Consider `CS(=O)(=O)NCC1CCCN(C(=O)c2cc3ccccc3o2)C1` (stereo unspecified), for which, where the note is “30.3 µM, […]”, the “Percent Effect” value is listed as 1.962%.
Consider `CNc1oc(-c2ccc(S(=O)(=O)N(C)C)o2)nc1C#N`, for which the “Percent Effect” value (30 µM, 30.03 µM) came out at -28.85%.
Still for that read-out and setting: as for `CC1=C[C@@H](CN2CCOCC2)[C@H](C(C)C)C[C@H]1Cc1nnc(C)o1`, the figure is 60.87%.
On to `CC[C@H](C)[C@H](N)C(=O)N1CC(=O)c2sc(NC3CCCCC3)nc2C1`, for which the “Percent Effect” value (30.3 µM, […]) amounted to 89.66%.
Take `CCN(Cc1ccc(O)c(C(=O)O)c1)CC1CCOCC1`: for the setting “30 µM, 30.03 µM”, the “Percent Effect” value is -62.42%.
`CC(=O)N1CCCC2(C1)CN(c1nncs1)CCO2.O=C(O)C(F)(F)F` (stereo unspecified): under “30.3 µM, […]”, the “Percent Effect” value is listed as -90.31%.
The same measure, in the same setting: under `COc1ccc(C(=O)C2CCCN(c3cc(N)ncn3)C2)c(C)c1` (stereo unspecified) stands 35.59%; under `Cc1cc(C)c2cc(CNCc3ccc(C)o3)c3nn(C)c(=O)n3c2c1`, -8.702%.
For `Cl.c1ccc(CCNc2cccc(C3CCCNC3)n2)cc1` (stereo unspecified), the “Percent Effect” value (30.3 µM, […]) is on record as 66.04%.
Still for that read-out and setting: under `COc1cc(NC(=O)c2ccc(CN3CC[C@H](O)C3)cc2)cc(OC)c1` stands 58.59%; under `Cc1cc2c(=O)n(CC(=O)N3CCn4cccc4C3C(C)C)cnc2s1` (stereo unspecified), -7.761%.
As for `CC(C)CCN1C[C@H]2C[C@H](C(=O)NCc3ccccc3)[C@@H](C1)O2.O=C(O)C(F)(F)F`, under “30 µM, 30.03 µM”, the “Percent Effect” value is recorded as 29.18%.
For the compound `CN(C)[C@@H]1CN(Cc2ccc(O)cc2)C[C@H]1c1cn(C)c2ccccc12.Cl`, the “Percent Effect” value (30.3 µM, […]) is recorded as 10.26%.
Turning to `Cc1nn(CC(=O)N2CCN(Cc3cn(C)nc3C)CC2)cc1Br`, the “Percent Effect” value (30 µM, 30.03 µM) was -22.12%.
As for `Cc1ccc(CN(Cc2cccnc2)C2CC(C)(C)NC(C)(C)C2)s1.O=C(O)CC(O)(CC(=O)O)C(=O)O`, for the setting “30.3 µM, […]”, the “Percent Effect” value turned out to be 78.89%.
`COc1cc(N2CCO[C@H]3[C@@H](Oc4cccnc4)CC[C@@H]32)ncn1.O=C(O)C(F)(F)F.O=C(O)C(F)(F)F`: the “Percent Effect” value (30 µM, 30.03 µM) is on record as -15.67%.
As for `CCOc1ccc(N2CCCN=C2NC(=O)c2cccc(OC)c2)cc1`, the “Percent Effect” value (30.3 µM, […]) is given as -26.63%.
On the same count and under the same terms, as for `COc1ccccc1CN1CCCCC1c1n[nH]cc1-c1cc(C)no1.Cl` (stereo unspecified), the figure is 99.66%.
Consider `COc1ccc(-n2ccnc2-c2ccc(C(=O)O)s2)cc1CO`, for which the “Percent Effect” value (30 µM, 30.03 µM) was determined as -62.12%.
Still for that read-out and setting: under `COC(=O)CCc1c(C)nc2cc(O)nn2c1C` stands 37.13%.
For `CC1c2ncc(Cn3cncn3)n2CCN1C(=O)c1ccsc1` (stereo unspecified), the “Percent Effect” value (30.3 µM, […]) is listed as -6.898%.
The same measure, in the same setting: under `Cc1cnc(N2CCC3(CCN(CC4CCCC4)C3=O)CC2)nc1.O=C(O)C(F)(F)F` stands -22.16%; under `Cc1ncsc1C(=O)N1CC[C@@]2(O)CCN(C(=O)N3CCCC3)C[C@H]2C1`, -70.48%.
On the same count and under the same terms, under `CCC(=O)NCC(c1ccc(SC)cc1)N1CCc2sccc2C1` (stereo unspecified) stands -2.044%.
In the case of `COc1cccc(C(=O)N2C[C@H]3CC[C@@H]2CN(Cc2cscn2)C3)c1`, the “Percent Effect” value (30 µM, 30.03 µM) was -1.998%.
Regarding `CCOCC1CN(Cc2nccs2)Cc2nn(CC3CC3)cc21.O=C(O)C(F)(F)F` (stereo unspecified), the “Percent Effect” value (30 µM, 30.03 µM) was -7.531%.
In the case of `Cc1ccc(-c2cc(C(F)(F)F)nc(N3CCOCC3)n2)s1`, the “Percent Effect” value (30 µM, 30.03 µM) is recorded as -24.17%.
For `CN(C)CCN1CCCC12CCN(Cc1nccn1C)CC2.O=C(O)C(F)(F)F.O=C(O)C(F)(F)F.O=C(O)C(F)(F)F`, for the setting “30.3 µM, […]”, the “Percent Effect” value is on record as -91.45%.
